According to article PMC4336329 (PLoS ONE, 2015):
About 14,000 (4.5%) of roughly 310,000 compounds showed an effect of 50% or more. Effects have a minus sign here. The sample holds strong results, similar compounds and a random draw of the others, so the mix is not that of the screen.

Biological target: human ether-à-go-go-related gene (hERG) potassium channel (human, UniProt Q12809)
Assay: primary screen, population patch clamp on CHO cells stably expressing hERG; higher = less effect of the substance
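Note: peak tail current of the secondary pulse compared with the same well before compound.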

Sequence of human ether-à-go-go-related gene (hERG) potassium channel (Q12809 whole entry, looked up): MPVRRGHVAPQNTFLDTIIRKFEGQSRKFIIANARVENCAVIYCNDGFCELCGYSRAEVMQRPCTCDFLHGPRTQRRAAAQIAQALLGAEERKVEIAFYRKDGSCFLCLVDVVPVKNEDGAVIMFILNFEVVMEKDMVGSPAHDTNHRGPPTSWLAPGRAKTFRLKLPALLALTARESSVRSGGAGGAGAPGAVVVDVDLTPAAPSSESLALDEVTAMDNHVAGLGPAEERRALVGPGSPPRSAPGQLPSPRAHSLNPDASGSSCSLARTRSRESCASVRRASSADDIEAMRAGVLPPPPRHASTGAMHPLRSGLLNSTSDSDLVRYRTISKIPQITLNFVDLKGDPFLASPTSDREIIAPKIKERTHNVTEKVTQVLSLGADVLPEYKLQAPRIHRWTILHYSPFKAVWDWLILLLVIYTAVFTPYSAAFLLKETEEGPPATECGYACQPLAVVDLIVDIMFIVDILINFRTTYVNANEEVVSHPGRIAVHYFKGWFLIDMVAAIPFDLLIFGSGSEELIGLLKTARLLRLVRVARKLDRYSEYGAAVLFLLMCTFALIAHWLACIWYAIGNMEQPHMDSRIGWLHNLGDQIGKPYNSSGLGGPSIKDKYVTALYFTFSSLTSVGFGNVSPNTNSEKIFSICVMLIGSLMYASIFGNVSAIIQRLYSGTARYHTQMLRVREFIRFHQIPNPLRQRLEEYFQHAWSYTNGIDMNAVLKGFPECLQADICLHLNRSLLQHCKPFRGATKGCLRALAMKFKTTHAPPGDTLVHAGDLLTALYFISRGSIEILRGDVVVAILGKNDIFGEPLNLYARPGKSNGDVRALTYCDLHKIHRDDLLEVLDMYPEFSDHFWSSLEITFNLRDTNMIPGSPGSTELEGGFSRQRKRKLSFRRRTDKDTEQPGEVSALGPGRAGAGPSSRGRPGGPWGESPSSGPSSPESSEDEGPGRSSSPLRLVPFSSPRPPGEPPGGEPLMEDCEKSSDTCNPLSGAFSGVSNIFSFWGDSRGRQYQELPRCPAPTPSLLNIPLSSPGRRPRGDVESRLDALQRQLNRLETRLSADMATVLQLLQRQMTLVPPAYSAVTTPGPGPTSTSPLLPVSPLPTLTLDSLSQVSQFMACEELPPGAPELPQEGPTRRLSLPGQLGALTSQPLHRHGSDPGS

SMILES	hERG current change (%, negative = inhibition) at 10uM [%]
Clc1ccc(SCCN2CCNCC2)cc1.O=C(O)C(=O)O	-5.25
c1ccc(Cn2cc(CSc3ccccc3)nn2)cc1	-11
CC(C)CCn1c(=O)c2ccccc2n2c(CN3C(=O)NC4(CCC(C)CC4)C3=O)nnc12 (stereo not drawn)	-72.1
O=C(C1=C[C@H](C2CCCCC2)C[C@H](OCc2ccc(CO)cc2)O1)N1CCN(Cc2ccc3c(c2)OCO3)CC1	-18.3
C=C(C)C(=O)N1CC2(CC(c3cccc(NC(=O)/C=C\C=C/C)c3)=NO2)C[C@H]1C(N)=O (stereo partly drawn)	0.942
CC(=O)O/N=C(/c1nonc1N)N1CCN(c2ccc([N+](=O)[O-])cc2Cl)CC1	-33.9
COc1ccccc1C(=O)Nc1nc(-c2cccs2)c(NC(C)=O)s1	-7.05
CN1CC(C(=O)c2ccccc2)C(C(=O)c2ccccc2)C1 (stereo not drawn)	-21.4
N#Cc1ccc(Nc2nc(-c3ccc(O)cc3O)cs2)cc1C(F)(F)F	11.9
CC(=O)NCCn1c(SCc2ccc(C)cc2)nc2ccccc2c1=O	-31.2
CCn1ccnc1CN1CCCC(C(=O)c2ccc3cc(OC)ccc3c2)C1 (stereo not drawn)	-70.6
COc1cccc2cc(C(C)N(CCCN3CCOCC3)C(=S)Nc3cccc(C)c3)oc12 (stereo not drawn)	14.8
Cn1ccc(C(=O)NC(=S)N2CCSCC2)n1	9.2
Nc1nonc1C(=O)NCCNC(=O)c1cccs1	-58.7
CCN(CC)CCNCC(=O)Nc1ccc(Cl)cc1C(=O)c1ccccc1.O=C(O)C(=O)O	-75.2
Cc1ccc(S(=O)(=O)N(Cc2ccc(Cl)cc2)c2ccccc2C(=O)NCc2ccco2)cc1	-10.8
CCOc1cc(/C=N/O)ccc1OS(=O)(=O)c1ccc(C)cc1	-5.21

SMILES	hERG current change (%, negative = inhibition) at 10uM [%]
O=C(NCCCN1CCCC1=O)c1cccc(C(F)(F)F)c1	-3
CCOC(=O)CSc1nnc(-c2ccoc2C)n1-c1ccc(C)cc1	-19.3
COc1cccc(CCC(=O)N2CCC(n3nccc3NC(=O)C3CCOC3)CC2)c1 (stereo not drawn)	14.9
CC(C)c1nc(=S)n(-c2ccccc2)[nH]1	17.5
COc1ccc(NC(=O)C(C)Sc2ccccc2)cc1 (stereo not drawn)	1.14
CC(=O)Nc1ccc(NC(=O)C(C)Oc2ccccc2C(=O)NCc2ccccc2)cc1 (stereo not drawn)	-46.9
CC(C)c1ccc2oc(=O)cc(CN3CCN(c4ccc(F)cc4)CC3)c2c1	-2.26
COC(=O)c1cc2n(n1)CCN(Cc1ccc(C)cc1)C2=O	1.46
CCCC(=O)N(c1ccc(C(=O)O)cc1)c1nc(-c2ccccc2)c(C)s1	14.2
Cc1ccc(NC2=NC(=S)N(CC#N)C23CCCCC3)cc1	-6.19
O=C1CC(=C(c2ccccc2)c2ccccc2)C(=O)N1CCCCN1CCN(c2ccccc2)CC1	-63.3
CC(=O)N/C(=C\c1ccc(F)cc1)C(=O)N(C)C	14.2
O=Cc1cc(-c2ccccc2)[nH]c1-c1ccccc1	22.5
COc1cccc(N2CCN(CC(=O)Nc3ccc(SC(F)F)cc3)CC2)c1	-65.5
COc1cccc(-c2nnn(CC(=O)O)n2)c1	9.1
CCN1CCN(c2nc(Nc3ccc(C)c(C)c3)nc(N)c2[N+](=O)[O-])CC1	-75
